In PubChem BioAssay (NCI):
Compounds without any hit were thinned out: in the full panel of roughly 83,000, 20% have a hit.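 Activity criterion: percent growth below 10, measured after cells in 96-well plates were exposed to a single compound concentration for 48 hours.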 Calls of active or inactive are those of the source.

Experiments:
Assay in all cases: NCI-60 one-dose screen, 48 h (100 = growth as untreated, 0 = no growth, -100 = all killed)
Conditions in all cases: 10 µM unless noted
SK-MEL-2 melanoma = system: SK-MEL-2 melanoma
EKVX NSCLC = system: EKVX NSCLC
SN12C renal = system: SN12C renal
UO-31 renal = system: UO-31 renal
TK-10 renal = system: TK-10 renal
ACHN renal = system: ACHN renal
A498 renal = system: A498 renal
CCRF-CEM leukemia = system: CCRF-CEM leukemia
MOLT-4 leukemia = system: MOLT-4 leukemia
SR leukemia = system: SR leukemia

Measured: growth

N#Cc1c(-c2ccc(Cl)cc2)cc(-c2cc3ccccc3o2)nc1SCC(=O)c1ccc(Cl)cc1
inactive: SK-MEL-2 melanoma 91% | EKVX NSCLC 116% | SN12C renal 94.2% | UO-31 renal 79.8% | TK-10 renal 139% | ACHN renal 86.9% | A498 renal 111% | CCRF-CEM leukemia 106% | MOLT-4 leukemia 95.1% | SR leukemia 80.2%

O=C1Nc2ccc(Br)cc2/C1=N\N=C/c1cn(Cc2ccccc2)c2ccccc12
inactive: SK-MEL-2 melanoma 91.3% | EKVX NSCLC 56.2% | SN12C renal 84.5% | UO-31 renal 75.7% | TK-10 renal 82.4% | ACHN renal 98.9% | A498 renal 15.3% | CCRF-CEM leukemia 81.1% | MOLT-4 leukemia 67% | SR leukemia 80.1%

CN(C)CCCn1c2c(c3cc(-c4ccco4)ccc3c1=O)C(=O)c1ccccc1-2
active: SR leukemia -40.2%
inactive: SK-MEL-2 melanoma 117% | EKVX NSCLC 81.4% | SN12C renal 51.9% | UO-31 renal 51.6% | TK-10 renal 66.3% | ACHN renal 48.5% | A498 renal 93.7% | CCRF-CEM leukemia 36.2% | MOLT-4 leukemia 10.9%

C=C1C(=O)O[C@H]2[C@H]1CC/C(COC(=O)CCCCCCCCC(=O)OC/C1=C/CC[C@@]3(C)O[C@H]3[C@H]3OC(=O)C(=C)[C@@H]3CC1)=C\CC[C@@]1(C)O[C@@H]21
inactive: SK-MEL-2 melanoma 22% | A498 renal 96.8%
active: EKVX NSCLC 8.84% | SN12C renal -1.39% | UO-31 renal -75.2% | TK-10 renal 0.838% | ACHN renal -23.2% | CCRF-CEM leukemia 2.5% | MOLT-4 leukemia 3.83% | SR leukemia -2.09%

CC1=C/C(=N\N=C2/C=C(C)CC(C)(C)C2)CC(C)(C)C1
inactive: SK-MEL-2 melanoma 107% | EKVX NSCLC 108% | SN12C renal 108% | UO-31 renal 83.7% | TK-10 renal 95.2% | ACHN renal 110% | A498 renal 94.4% | CCRF-CEM leukemia 97.9% | MOLT-4 leukemia 96.3% | SR leukemia 97.3%

Nc1c(C(=O)Nc2ccccn2)sc2nc3c(cc12)C(=O)CCC3
active: A498 renal 2.05%
inactive: SK-MEL-2 melanoma 32.9% | EKVX NSCLC 34.4% | SN12C renal 43.6% | UO-31 renal 59.3% | TK-10 renal 64.2% | ACHN renal 59.5% | CCRF-CEM leukemia 47.9% | MOLT-4 leukemia 69.7% | SR leukemia 40.6%

COc1cccc(C(=O)OCCn2nc3c4c(cccc42)C(=O)c2ccccc2-3)c1O
inactive: SK-MEL-2 melanoma 78.7% | EKVX NSCLC 56.1% | SN12C renal 41.5% | UO-31 renal 62.6% | TK-10 renal 85.5% | ACHN renal 56.6% | A498 renal 81.7% | CCRF-CEM leukemia 18.3% | MOLT-4 leukemia 29.7% | SR leukemia 21.2%

OCCNc1nc(NCCO)nc(Nc2ccc(C3=NN(c4cc(Cl)cc(Cl)c4)C(c4ccc(C(F)(F)F)cc4)C3)cc2)n1 (stereo not given)
active: CCRF-CEM leukemia -6.5% | MOLT-4 leukemia 7.9% | SR leukemia 4.83%
inactive: SK-MEL-2 melanoma 45.9% | EKVX NSCLC 49.4% | SN12C renal 59.6% | UO-31 renal 42.2% | TK-10 renal 33.1% | ACHN renal 29.6% | A498 renal 67.7%

CC(=O)Nc1c(C(=O)Nc2ccccc2)sc2nc3c(cc12)C(OC(C)=O)CCC3 (stereo not given)
active: A498 renal -1.22%
inactive: SK-MEL-2 melanoma 89.8% | EKVX NSCLC 99.6% | SN12C renal 89.6% | UO-31 renal 72.9% | TK-10 renal 75.9% | ACHN renal 59.5% | CCRF-CEM leukemia 94.6% | MOLT-4 leukemia 100% | SR leukemia 80%

COc1ccc2nc(-c3ccc(OC)c(OC)c3)cc(-c3nnc(SCC(=O)Nc4ccc(C(C)=O)cc4)o3)c2c1
inactive: SK-MEL-2 melanoma 100% | EKVX NSCLC 108% | SN12C renal 98.8% | UO-31 renal 91.7% | TK-10 renal 109% | ACHN renal 101% | A498 renal 93.6% | CCRF-CEM leukemia 94.8% | MOLT-4 leukemia 95.5% | SR leukemia 88.8%

C=C1C(=O)O[C@H]2[C@H]1CC/C(COC(=O)/C=C/c1cccnc1)=C\CC[C@@]1(C)O[C@@H]21
inactive: SK-MEL-2 melanoma 75.2% | EKVX NSCLC 43.4% | SN12C renal 16.8% | UO-31 renal 24.9% | TK-10 renal 25.1% | A498 renal 92.4%
active: ACHN renal -11.4% | CCRF-CEM leukemia -7.32% | MOLT-4 leukemia 8.45% | SR leukemia 6.38%

C#C[C@@]1(O)[C@@H](CO)O[C@@H](n2cnc3c(-c4ccccc4)ncnc32)[C@@H]1O
inactive: SK-MEL-2 melanoma 107% | EKVX NSCLC 97.7% | SN12C renal 102% | UO-31 renal 92.5% | TK-10 renal 100% | ACHN renal 115% | A498 renal 106% | CCRF-CEM leukemia 102% | MOLT-4 leukemia 99.7% | SR leukemia 101%

O=C(O)c1cn(C2CC2)c2cc(N3CCN(C(=O)CSc4nnc(-c5ccc(Cl)cc5)n4-c4ccccc4)CC3)c(F)cc2c1=O
inactive: SK-MEL-2 melanoma 104% | EKVX NSCLC 111% | SN12C renal 102% | UO-31 renal 84.7% | TK-10 renal 99.4% | ACHN renal 108% | A498 renal 67.8% | CCRF-CEM leukemia 84.3% | MOLT-4 leukemia 103% | SR leukemia 89.9%

c1ccc2nc(N3CCOCC3)c(N3CCCCC3)nc2c1
inactive: SK-MEL-2 melanoma 95.2% | EKVX NSCLC 97.7% | SN12C renal 96.2% | UO-31 renal 77.2% | TK-10 renal 98.8% | ACHN renal 103% | A498 renal 78.3% | CCRF-CEM leukemia 93.6% | MOLT-4 leukemia 95.6% | SR leukemia 90.2%

COCCOC(=O)COc1ccc(OC)cc1
inactive: SK-MEL-2 melanoma 120% | EKVX NSCLC 96.6% | SN12C renal 99.7% | UO-31 renal 88.9% | TK-10 renal 108% | ACHN renal 106% | A498 renal 88.2% | CCRF-CEM leukemia 104% | MOLT-4 leukemia 90.7% | SR leukemia 88.2%

Cc1cccc(C)c1Nc1nnc(-c2ccc(F)cc2)o1
inactive: SK-MEL-2 melanoma 105% | EKVX NSCLC 104% | SN12C renal 105% | UO-31 renal 88.8% | TK-10 renal 105% | ACHN renal 100% | A498 renal 103% | CCRF-CEM leukemia 100% | MOLT-4 leukemia 110% | SR leukemia 119%

C=C1C(=O)O[C@H]2[C@H]1CC/C(COC(=O)NCc1nc3ccccc3[nH]1)=C\CC[C@@]1(C)O[C@@H]21
inactive: SK-MEL-2 melanoma 60.2% | EKVX NSCLC 83% | SN12C renal 81.6% | UO-31 renal 75.5% | TK-10 renal 74.3% | ACHN renal 91.4% | A498 renal 135% | CCRF-CEM leukemia 10.9% | MOLT-4 leukemia 77.3% | SR leukemia 54.1%

CC(/C=C/c1ccccc1)=N/NC(=O)c1ccncc1
inactive: SK-MEL-2 melanoma 106% | EKVX NSCLC 107% | SN12C renal 99.8% | UO-31 renal 89% | TK-10 renal 105% | ACHN renal 111% | A498 renal 95% | CCRF-CEM leukemia 92.5% | MOLT-4 leukemia 92.2% | SR leukemia 88.9%

Nc1ccc(C2=NN(C(=O)c3cc(-c4ccc(Cl)cc4)nc4ccccc34)C(c3ccc(Cl)cc3)C2)cc1 (stereo not given)
inactive: SK-MEL-2 melanoma 34.7% | EKVX NSCLC 42.8% | SN12C renal 56.5% | UO-31 renal 47.6% | TK-10 renal 55.3% | ACHN renal 54.4% | A498 renal 31.1% | CCRF-CEM leukemia 17.8% | MOLT-4 leukemia 42.6% | SR leukemia 25.7%

CCCCCCC/C=C/[C@H]1O[C@]23C(=O)C[C@@]4(C[C@@H](OC5OC(CO)C(O)C(O)C5O)C[C@@H]4[C@H]2C=C1C)OC3=O (stereo not given in full)
active: SK-MEL-2 melanoma -9.46% | UO-31 renal 3.36% | ACHN renal 4.9% | MOLT-4 leukemia 8.32% | SR leukemia 6.22%
inactive: EKVX NSCLC 86.9% | SN12C renal 26.7% | TK-10 renal 35.8% | A498 renal 70.1% | CCRF-CEM leukemia 19%

COc1ccc(-c2cc(-c3nnc(SCC(=O)Nc4ccc(/C(C)=N\O)cc4)n3-c3ccccc3)c3cc(OC)ccc3n2)cc1
inactive: SK-MEL-2 melanoma 86.9% | EKVX NSCLC 82.7% | SN12C renal 86.8% | UO-31 renal 54.7% | TK-10 renal 87.8% | ACHN renal 72.6% | A498 renal 78.1% | CCRF-CEM leukemia 37.2% | MOLT-4 leukemia 29.9% | SR leukemia 49.1%

COc1ccc(N(C)c2nc(Cl)nc3ccn(C)c23)cc1
active: A498 renal -9.23% | CCRF-CEM leukemia 8.02% | MOLT-4 leukemia 9.94%
inactive: SK-MEL-2 melanoma 19.3% | EKVX NSCLC 43.1% | SN12C renal 23% | UO-31 renal 45% | TK-10 renal 67.7% | ACHN renal 21.9% | SR leukemia 11.3%

CN(C)[C@@H]1C(=O)C(C(N)=O)=C(O)[C@@]2(O)C(=O)C3=C(O)c4c(O)cc(CN5CCc6ccccc6C5)c(Cl)c4C[C@H]3C[C@@H]12
active: SK-MEL-2 melanoma -90.6% | EKVX NSCLC -90.3% | SN12C renal -73% | UO-31 renal -95.5% | TK-10 renal -84.3% | ACHN renal -76.1% | A498 renal -89.2% | CCRF-CEM leukemia -40.7% | MOLT-4 leukemia -67.9% | SR leukemia -50.7%

CCCCc1ccc(N=Nc2ccc(OCC[N+](C)(C)C)cc2)cc1
inactive: SK-MEL-2 melanoma 93.6% | EKVX NSCLC 85.1% | SN12C renal 31% | UO-31 renal 88.1% | TK-10 renal 31.3% | ACHN renal 67% | A498 renal 67.5% | CCRF-CEM leukemia 62.4% | MOLT-4 leukemia 57.2% | SR leukemia 76%

C[C@H]1[C@H](C)CC[C@]2(C(=O)OCCCC[P+](c3ccccc3)(c3ccccc3)c3ccccc3)CC[C@]3(C)C(=CC[C@@H]4[C@@]5(C)CC[C@H](OC(=O)C(Cl)Cl)C(C)(C)[C@@H]5CC[C@]43C)[C@H]12
active: SK-MEL-2 melanoma -63.8% | EKVX NSCLC -35.4% | SN12C renal -81% | UO-31 renal -93.9% | TK-10 renal -76.8% | ACHN renal -79.6% | A498 renal -82% | CCRF-CEM leukemia -16.6% | MOLT-4 leukemia -49.8% | SR leukemia -49.4%

CCOC(=O)c1cnn(-c2nc(-c3ccc(F)cc3)c(C#N)c(N3CCOCC3)n2)c1N
inactive: SK-MEL-2 melanoma 90% | EKVX NSCLC 92.9% | SN12C renal 93.9% | UO-31 renal 74.1% | TK-10 renal 64% | ACHN renal 95.7% | A498 renal 71.3% | CCRF-CEM leukemia 92.8% | MOLT-4 leukemia 90.4% | SR leukemia 81.9%
